According to PubChem BioAssay (NCATS):
Several values for one entry are separate records, joined by “and”; a condition that tells them apart may be missing. Identical values can stand only once. Inconclusive results are not listed. Values without a mark were called inactive. Activity calls are given as the source filed them. Calls come from the whole dose curve; as a rule, active = well fitted activation curve with a large enough effect; inconclusive = small, poorly fitted or top-dose-only effect; inactive = no such curve, though single readings can be large or run the other way.

The molecules below were run against Cellular tumor antigen p53 (Homo sapiens) (UniProt P04637) (assay: Primary qHTS for small molecule compounds that upregulate eGFP-tagged delta133p53alpha (in N-terminal) cells. (AID 2060322; note: nearly all actives have a fitted effect of over 75% in size;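 for activation: series mostly up to about 56 µM; 0% = DMSO vehicle and 100% = reference activator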)). Settings: NCI-H358 eGFP-delta133p53alpha fluorescence, 24 h; activation: stronger effect = higher value.
Cellular tumor antigen p53 (Homo sapiens), sequence (P04637 whole entry, looked up): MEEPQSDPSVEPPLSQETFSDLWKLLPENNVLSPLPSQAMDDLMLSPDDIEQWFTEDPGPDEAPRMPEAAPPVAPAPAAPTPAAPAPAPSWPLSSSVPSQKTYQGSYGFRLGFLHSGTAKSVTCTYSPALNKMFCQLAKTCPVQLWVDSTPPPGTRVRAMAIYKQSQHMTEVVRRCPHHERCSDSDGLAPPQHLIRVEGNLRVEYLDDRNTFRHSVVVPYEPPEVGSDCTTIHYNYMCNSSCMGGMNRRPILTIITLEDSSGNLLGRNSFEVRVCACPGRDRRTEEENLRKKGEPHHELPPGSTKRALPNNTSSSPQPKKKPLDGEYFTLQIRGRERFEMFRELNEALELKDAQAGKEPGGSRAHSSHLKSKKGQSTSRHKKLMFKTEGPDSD
Method in brief: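 NCI-H358 cells pre-induced 24 h with 10 ng/ml doxycycline to express N-terminal eGFP-delta133p53alpha, then dosed 24 h at 37C without doxycycline; fixed, Hoechst-stained, GFP intensity by laser scanning cytometry, normalized to DMSO (0%) and 57.5 uM 5-azacytidine (100%).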
Potency is the fitted concentration of half-maximal effect.

Row | Compound | activation | Potency
1 | CN(C)CCn1nnnc1SCC1=C(C(=O)O)N2C(=O)[C@@H](NC(=O)Cc3csc(N)n3)[C@H]2SC1 | -0.565% | 
2 | Cc1nc2n(c(=O)c1CCN1CCC(c3noc4cc(F)ccc34)CC1)CCCC2 | 2.45% and 8.37% | 
3 | CCCCNC(=O)NS(=O)(=O)c1ccc(N)cc1 | -14.2% | 
4 | C=CCNc1nc(NCC=C)nc(N2CCN(C(c3ccc(F)cc3)c3ccc(F)cc3)CC2)n1 | -14.2% | 
5 | C/C(=N\O)[C@@H](C)NCC(C)(C)CN[C@H](C)/C(C)=N/O | -12.6% | 
6 | Cn1cc(C=C2C(=O)Nc3cccnc32)c2ccccc21 |  | 24.3 µM (active)
7 | CO[C@H]1O[C@@H]2O[C@@]3(C)CC[C@@H]4[C@@H](C)CC[C@@H]([C@H]1C)[C@@]24OO3 | 20% | 
8 | C[C@]12CCC(=O)C=C1[C@@H]1CC1[C@H]1[C@H]3[C@@H]4C[C@H]4[C@@]4(CCC(=O)O4)[C@@]3(C)CC[C@H]12 (some centres not stated) | 8.34% | 
9 | CCN(CC)C(=O)N1CCN(C)CC1 | -2.51% | 
10 | Oc1cccc2[nH]ccc12 | -5.08% | 
11 | CC(=O)OCC(=O)[C@@]1(O)CCC2C3CCC4=CC(=O)CC[C@]4(C)C3[C@@H](O)C[C@@]21C (some centres not stated) | 25.1% | 
12 | CC[C@@H]([C@H](C)O)n1ncn(-c2ccc(N3CCN(c4ccc(OC[C@@H]5CO[C@@](Cn6cncn6)(c6ccc(F)cc6F)C5)cc4)CC3)cc2)c1=O | 22.6% | 
13 | CC1=C(C(=O)O)N2C(=O)[C@@H](NC(=O)[C@H](N)c3ccccc3)[C@H]2SC1 | -27.6% | 
14 | CCOc1cc(NC(C)=O)ccc1C(=O)OC | -3.95% | 
15 | C#C[C@]1(O)CC[C@H]2[C@@H]3CCC4=CC(=O)CC[C@@H]4[C@H]3CC[C@@]21C | 7.34% | 
16 | OC[C@H]1O[C@@H](n2cnc3c2NC=NC[C@@H]3O)C[C@H]1O | -21% | 
17 | CC1(C)SCCN(S(=O)(=O)c2ccc(OCC#CCO)cc2)[C@@H]1C(=O)NO | 9.74% | 
18 | CC(=O)O[C@@H]1CC2C3CCc4cc(OC(=O)c5ccccc5)ccc4C3CCC2(C)[C@H]1OC(C)=O (some centres not stated) | 6.21% | 
19 | CC(C)CCOC(=O)c1ccc(N(C)C)cc1 | 6.69% | 
20 | O=C(O)CCCc1ccccc1 | 20.9% | 
21 | CCCCC1(COC(=O)CCC(=O)O)C(=O)N(c2ccccc2)N(c2ccccc2)C1=O | -7.34% | 
22 | CN(C)[C@@H]1C(=O)C(C(N)=O)=C(O)[C@@]2(O)C(=O)C3=C(O)c4c(O)cccc4C[C@H]3C[C@@H]12 |  | 17.4 µM (active)
23 | CCC(Cc1c(I)cc(I)c(N)c1I)C(=O)O (configuration not stated) | 29.9% | 
24 | CCOC(=O)c1ccc(N)cc1 | 8.37% | 
25 | CCOc1ccccc1O[C@H](c1ccccc1)[C@H]1CNCCO1 | -13% | 
26 | O=C(CCCl)NCCc1ccccc1 | -4.18% | 
27 | CC(C)(C)C(=O)NCCCC(=O)O | -17.6% | 
